# How the values were obtained:
# Conditions in all cases: Compound Concentration (nM):1000
# ROCK2 = system: ROCK2
# ROS1 = system: ROS1
# [1] = system: RPS6KA4(Kin.Dom.1-N-terminal)
# [2] = system: RPS6KA4(Kin.Dom.2-C-terminal)
# [3] = system: RPS6KA5(Kin.Dom.1-N-terminal)
# [4] = system: RPS6KA5(Kin.Dom.2-C-terminal)
# [5] = system: T1, RSK1(Kin.Dom.1-N-terminal)
# T1 construct: gene RPS6KA1
# [6] = system: T2, RSK1(Kin.Dom.2-C-terminal)
# T2 construct: gene RPS6KA1
# [7] = system: T3, RSK2(Kin.Dom.1-N-terminal)
# T3 construct: gene RPS6KA3
# [8] = system: T4, RSK2(Kin.Dom.2-C-terminal)
# T4 construct: gene RPS6KA3
# [9] = system: T5, RSK3(Kin.Dom.1-N-terminal)
# T5 construct: gene RPS6KA2
# [10] = system: T6, RSK3(Kin.Dom.2-C-terminal)
# T6 construct: gene RPS6KA2
# [11] = system: T7, RSK4(Kin.Dom.1-N-terminal)
# T7 construct: gene RPS6KA6
# [12] = system: T8, RSK4(Kin.Dom.2-C-terminal)
# T8 construct: gene RPS6KA6
# S6K1 = system: T9, S6K1
# T9 construct: gene RPS6KB1
# SBK1 = system: SBK1
# SGK2 = system: SGK2
# SGK3 = system: SGK3
# SGK = system: T10, SGK
# T10 construct: gene SGK1
# SIK2 = system: SIK2
# 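Further: KINOMEscan scanMAX binding as percent activity remaining versus control; lower means stronger binding.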
SMILES,Percent Control (ROCK2) [%],Percent Control (ROS1) [%],Percent Control [1] [%],Percent Control [2] [%],Percent Control [3] [%],Percent Control [4] [%],Percent Control [5] [%],Percent Control [6] [%],Percent Control [7] [%],Percent Control [8] [%],Percent Control [9] [%],Percent Control [10] [%],Percent Control [11] [%],Percent Control [12] [%],Percent Control (S6K1) [%],Percent Control (SBK1) [%],Percent Control (SGK2) [%],Percent Control (SGK3) [%],Percent Control (SGK) [%],Percent Control (SIK2) [%]
CCn1c(-c2nonc2N)nc2c(C#CC(C)(C)O)nc(OCCNC)cc21.Cl [GSK949675],78,100,100,5.9,91,34,100,100,97,72,99,100,100,100,100,96,100,92,94,90
CN(C)CCNC(=O)Nc1ccc(N(C)c2ccnc(Nc3ccc(CS(C)(=O)=O)cc3)n2)cc1.Cl [GW830900A],9.1,61,100,88,100,100,100,84,73,82,100,94,74,87,85,95,80,84,48,73
NS(=O)(=O)c1ccc(N/N=C2\C(=O)Nc3ccc(C(=O)NCc4ccncc4)cc32)cc1 [GW300657X],56,100,87,42,100,19,94,83,79,87,100,80,56,80,78,37,81,12,36,100
CC(C)COC(=O)c1ccc2c(c1)/C(=C/Nc1ccc(S(N)(=O)=O)cc1)C(=O)N2 [GW416981X],21,100,100,67,100,66,100,100,36,97,100,100,43,100,65,71,79,18,31,94
O=C(Nc1n[nH]c2nc(-c3ccc(O)cc3)c(Br)cc12)C1CC1 [SB-725317],98,91,100,1.2,100,43,100,100,65,97,96,100,19,100,100,100,100,88,100,100
COc1cc2ncnc(Nc3ccc4c(cnn4Cc4ccccc4)c3)c2cc1OC.Cl [GW282449A],100,89,42,93,84,100,100,100,100,99,100,100,92,100,100,100,100,100,100,68
COc1cc(C)c(N(C)C(=O)CN(C)C)cc1Nc1nc(Nc2cccc(F)c2C(N)=O)c2cc[nH]c2n1 [GSK2219385],100,84,92,68,100,90,56,96,21,100,79,90,75,82,100,100,92,92,92,100
Cl.O=C(O[C@H]1CN[C@H](C#Cc2cc3ncnc(Nc4ccc5c(cnn5Cc5ccccc5)c4)c3s2)C1)N1CCOCC1 [GSK200398A],84,73,97,88,100,100,96,97,95,93,92,89,80,83,100,100,97,99,99,69
Cl.O=C(Nc1ccc(Oc2ccc3[nH]c(NC(=O)c4ccco4)nc3c2)cc1)Nc1cc(C(F)(F)F)ccc1F [GW683134A],57,61,100,82,95,75,100,100,100,100,92,100,100,100,43,100,100,100,100,100
COc1cccc(-n2ncc3c(N/N=C/c4ccncc4)ncnc32)c1 [GW784752X],84,100,100,70,100,100,94,100,100,86,100,98,94,100,93,63,83,77,57,75
